Where a name gives a salt, the structure may show the parent alone.
Experiments:
Details in all cases: treatment time: 24 h
[1] = tested on: A549-ACTB-RAB5A; experiment: phenotypically active (imaging signature differs from DMSO and reproducible) at any of 0.3-9 uM (binary (1 = active, 0 = inactive)); higher = active
Outline: (§1)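 The reporter lines, fifteen in total and built by gene editing in A549, HepG2 and WPMY1 cells, used BFP for segmentation alongside GFP and RFP/FusionRed markers. Each was treated at 0.3, 1, 3 or 9 µM for 24 h in four wells and then imaged live, with live-cell features normalised to solvent control wells. Deviation meant ≥3 of 4 wells beyond the 95th percentile of control Euclidean distances; reproducibility meant a median replicate Pearson correlation above the 95th percentile of non-replicates. Only conditions meeting both were scored as phenotypically active.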

[2] = tested on: A549-CANX-COX4; experiment: as above
Outline: as §1

[3] = tested on: A549-GM130-SQSTM1; experiment: as above
Outline: as §1

[4] = tested on: A549-TP53BP1-CLTA; experiment: as above
Outline: as §1

[5] = tested on: A549-TUBA1B-RELA; experiment: as above
Outline: as §1

[6] = tested on: HepG2-ACTB-RAB5A; experiment: as above
Outline: as §1

[7] = tested on: HepG2-CANX-COX4; experiment: as above
Outline: as §1

[8] = tested on: HepG2-GM130-SQSTM1; experiment: as above
Outline: as §1

[9] = tested on: HepG2-TP53BP1-CLTA; experiment: as above
Outline: as §1

[10] = tested on: HepG2-TUBA1B-RELA; experiment: as above
Outline: as §1

[11] = tested on: WPMY1-ACTB-RAB5A; experiment: as above
Outline: as §1

[12] = tested on: WPMY1-CANX-COX4; experiment: as above
Outline: as §1

[13] = tested on: WPMY1-GM130-SQSTM1; experiment: as above
Outline: as §1

[14] = tested on: WPMY1-TP53BP1-CLTA; experiment: as above
Outline: as §1

[15] = tested on: WPMY1-TUBA1B-RELA; experiment: as above
Outline: as §1

[16] = tested on: HepG2-CANX-COX4; experiment: lowest phenotypically active concentration; higher = less potent
Outline: as §1

[17] = tested on: HepG2-GM130-SQSTM1; experiment: as above
Outline: as §1

[18] = tested on: HepG2-TUBA1B-RELA; experiment: as above
Outline: as §1

[19] = tested on: WPMY1-GM130-SQSTM1; experiment: as above
Outline: as §1

C[C@H]1CC[C@@H]2N(C1)C[C@H]1[C@@H]3C[C@H]4[C@@H](CC(=O)[C@H]5C[C@@H](O)CC[C@@]54C)[C@@H]3CC[C@H]1[C@]2(C)O [Imperialine]
active: phenotypically active [11] 1 | phenotypically active [12] 1
inactive: phenotypically active [1] 0 | phenotypically active [2] 0 | phenotypically active [3] 0 | phenotypically active [4] 0 | phenotypically active [5] 0 | phenotypically active [6] 0 | phenotypically active [7] 0 | phenotypically active [8] 0 | phenotypically active [9] 0 | phenotypically active [10] 0 | phenotypically active [13] 0 | phenotypically active [14] 0 | phenotypically active [15] 0

CCC(=O)O[C@](Cc1ccccc1)(c1ccccc1)[C@H](C)CN(C)C [propoxyphene]
inactive: phenotypically active [2] 0 | phenotypically active [4] 0 | phenotypically active [6] 0 | phenotypically active [7] 0 | phenotypically active [8] 0 | phenotypically active [9] 0 | phenotypically active [10] 0 | phenotypically active [11] 0 | phenotypically active [12] 0 | phenotypically active [13] 0 | phenotypically active [14] 0 | phenotypically active [15] 0

CC[C@H]1CN2CCC1C[C@H]2[C@H](O)c1ccnc2ccc(OC)cc12 (stereo not given in full) [Hydroquinine hydrobromide hydrate]
inactive: phenotypically active [2] 0 | phenotypically active [4] 0 | phenotypically active [6] 0 | phenotypically active [7] 0 | phenotypically active [8] 0 | phenotypically active [9] 0 | phenotypically active [10] 0 | phenotypically active [11] 0 | phenotypically active [12] 0 | phenotypically active [13] 0 | phenotypically active [15] 0
active: phenotypically active [14] 1

C=C(C)[C@H]1Cc2c(ccc3c2O[C@@H]2COc4cc(OC)c(OC)cc4[C@@H]2C3=O)O1 [Rotenone]
1 µM: lowest phenotypically active concentration [19]
≤ 0.3 µM: lowest phenotypically active concentration [16] | lowest phenotypically active concentration [17] | lowest phenotypically active concentration [18]
active: phenotypically active [2] 1 | phenotypically active [4] 1 | phenotypically active [6] 1 | phenotypically active [7] 1 | phenotypically active [8] 1 | phenotypically active [9] 1 | phenotypically active [10] 1 | phenotypically active [11] 1 | phenotypically active [12] 1 | phenotypically active [13] 1 | phenotypically active [14] 1 | phenotypically active [15] 1

C[C@]12CC[C@H]3[C@@H](CCC4=CC(=O)CC[C@@]43C)[C@@H]1CC[C@@H]2O [testosterone]
3 µM: lowest phenotypically active concentration [16]
9 µM: lowest phenotypically active concentration [19]
active: phenotypically active [7] 1 | phenotypically active [13] 1
inactive: phenotypically active [1] 0 | phenotypically active [2] 0 | phenotypically active [3] 0 | phenotypically active [4] 0 | phenotypically active [5] 0 | phenotypically active [6] 0 | phenotypically active [8] 0 | phenotypically active [9] 0 | phenotypically active [10] 0 | phenotypically active [11] 0 | phenotypically active [12] 0 | phenotypically active [14] 0 | phenotypically active [15] 0

CN1C(=O)CN=C(c2ccccc2)c2cc(Cl)ccc21 [diazepam]
active: phenotypically active [6] 1
inactive: phenotypically active [1] 0 | phenotypically active [2] 0 | phenotypically active [3] 0 | phenotypically active [4] 0 | phenotypically active [5] 0 | phenotypically active [7] 0 | phenotypically active [8] 0 | phenotypically active [9] 0 | phenotypically active [10] 0 | phenotypically active [11] 0 | phenotypically active [12] 0 | phenotypically active [13] 0 | phenotypically active [14] 0 | phenotypically active [15] 0

CCN(CC)CCN1C(=O)CN=C(c2ccccc2F)c2cc(Cl)ccc21 [flurazepam]
active: phenotypically active [7] 1
1 µM: lowest phenotypically active concentration [16]
inactive: phenotypically active [1] 0 | phenotypically active [2] 0 | phenotypically active [3] 0 | phenotypically active [4] 0 | phenotypically active [5] 0 | phenotypically active [6] 0 | phenotypically active [8] 0 | phenotypically active [9] 0 | phenotypically active [10] 0 | phenotypically active [11] 0 | phenotypically active [12] 0 | phenotypically active [13] 0 | phenotypically active [14] 0 | phenotypically active [15] 0

O=P1(N(CCCl)CCCl)NCCCO1 (stereo not given) [cyclophosphamide]
inactive: phenotypically active [2] 0 | phenotypically active [4] 0 | phenotypically active [6] 0 | phenotypically active [7] 0 | phenotypically active [8] 0 | phenotypically active [9] 0 | phenotypically active [10] 0 | phenotypically active [11] 0 | phenotypically active [12] 0 | phenotypically active [13] 0 | phenotypically active [14] 0 | phenotypically active [15] 0

CCC(=O)C(CC(C)N(C)C)(c1ccccc1)c1ccccc1 (stereo not given) [methadone]
inactive: phenotypically active [1] 0 | phenotypically active [2] 0 | phenotypically active [3] 0 | phenotypically active [5] 0 | phenotypically active [6] 0 | phenotypically active [7] 0 | phenotypically active [8] 0 | phenotypically active [10] 0 | phenotypically active [11] 0 | phenotypically active [12] 0 | phenotypically active [13] 0 | phenotypically active [15] 0

C[C@]12CC[C@H](O)C[C@H]1CC[C@@H]1[C@@H]2CC[C@]2(C)[C@@H](C3=CC(=O)OC3)CC[C@]12O [Digitoxigenin]
≤ 0.3 µM: lowest phenotypically active concentration [16] | lowest phenotypically active concentration [17] | lowest phenotypically active concentration [18]
active: phenotypically active [2] 1 | phenotypically active [4] 1 | phenotypically active [6] 1 | phenotypically active [7] 1 | phenotypically active [8] 1 | phenotypically active [9] 1 | phenotypically active [10] 1 | phenotypically active [11] 1 | phenotypically active [12] 1 | phenotypically active [13] 1 | phenotypically active [14] 1 | phenotypically active [15] 1
1 µM: lowest phenotypically active concentration [19]

C=C1C/C(=C\C)C(=O)O[C@@H]2CCN3CC=C(COC(=O)[C@]1(C)O)[C@H]23 [Seneciphylline]
inactive: phenotypically active [1] 0 | phenotypically active [2] 0 | phenotypically active [3] 0 | phenotypically active [4] 0 | phenotypically active [5] 0 | phenotypically active [6] 0 | phenotypically active [7] 0 | phenotypically active [8] 0 | phenotypically active [10] 0 | phenotypically active [11] 0 | phenotypically active [12] 0 | phenotypically active [13] 0 | phenotypically active [14] 0 | phenotypically active [15] 0
active: phenotypically active [9] 1

C[C@H]1C(=O)O[C@@H]2CCN3CC=C(COC(=O)[C@](C)(O)[C@]1(C)O)[C@H]23 [Monocrotaline]
inactive: phenotypically active [1] 0 | phenotypically active [2] 0 | phenotypically active [3] 0 | phenotypically active [4] 0 | phenotypically active [6] 0 | phenotypically active [7] 0 | phenotypically active [8] 0 | phenotypically active [9] 0 | phenotypically active [10] 0 | phenotypically active [11] 0 | phenotypically active [12] 0 | phenotypically active [13] 0 | phenotypically active [14] 0 | phenotypically active [15] 0
active: phenotypically active [5] 1

C[N+]12CCC(CC1)C(OC(=O)C(O)(c1ccccc1)c1ccccc1)C2 (stereo not given) [clidinium]
inactive: phenotypically active [2] 0 | phenotypically active [4] 0 | phenotypically active [6] 0 | phenotypically active [7] 0 | phenotypically active [8] 0 | phenotypically active [9] 0 | phenotypically active [10] 0 | phenotypically active [11] 0 | phenotypically active [12] 0 | phenotypically active [13] 0 | phenotypically active [14] 0 | phenotypically active [15] 0
